BAZ2B inh: qHTS Assay for Inhibitors of BAZ2B; Bromodomain adjacent to zinc finger domain protein 2B (Homo sapiens), Q9UIF8; Potency, µM (series often up to 114 µM), hits mostly inhibitors; AlphaScreen BAZ2B-H3K14Ac peptide displacement; hit rate 4.4% among 360,000; also: nearly all actives have a fitted effect of over 60% in size
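AlphaScreen displacement: compounds (up to 110uM) incubated 30 min at room temperature with a preformed 50 nM BAZ2B/50 nM biotinylated H3K14Ac peptide complex in PBS pH 7.4 with Tween-20. Donor and acceptor beads at 10 ug/mL final added, 20 min light-protected before reading.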
HP1b binding inh: HTS for Inhibitors of HP1-beta Chromodomain Interactions with Methylated Histone Tails. Chromobox protein homolog 1 (Homo sapiens), P83916. AlphaScreen HP1-beta / biotin-H3K9me3 peptide binding. Potency, µM (top dose mostly 114 µM), actives largely listed as inhibitors. hit rate 0.56% among 390,000; also: nearly all actives have a fitted effect of over 70% in size
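Compound inhibition of the preformed complex between 50 nM HP1-beta and 50 nM biotinylated H3K9me3 peptide was read by AlphaScreen. Buffer was PBS pH 7.4 with 0.01% Tween-20. Incubations ran 30 min at room temperature, with 10 ug/mL donor/acceptor beads.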
JMJD2A Tudor inh: qHTS Assay for Inhibitors of JMJD2A-Tudor Domain; hit rate 4.4% among 390,000; AlphaScreen JMJD2A-Tudor / H3K4me3 peptide binding; Lysine-specific demethylase 4A (Homo sapiens), O75164; Potency, µM (top dose mostly 114 µM), most hits filed as inhibitors; AID 504339, 2011; also: nearly all actives have a fitted effect of over 50% in size
G9a inh: qHTS Assay for Inhibitors of Histone Lysine Methyltransferase G9a; hit rate 8.8% among 350,000; G9a H3K9 monomethylation, AlphaScreen, 2 h; Potency, µM (doses to about 102 µM), actives largely listed as inhibitors; Histone-lysine N-methyltransferase EHMT2 (Homo sapiens), Q96KQ7; also: nearly all actives have a fitted effect of over 75% in size
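G9a (20 nM) preincubated 15 min RT with compounds, then 500 nM biotinylated H3K9 peptide and 20 uM SAM added; 2 h RT reaction. Monomethyl-H3K9 product detected by AlphaScreen with anti-H3K9me1 antibody, streptavidin donor and anti-rabbit IgG acceptor beads.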
PI5P4K alpha inh: qHTS for Inhibitors of phosphatidylinositol 5-phosphate 4-kinase (PI5P4K); PI5P4Kalpha enzyme, ADP-Glo luminescence, 60 min; stronger effect = lower value; Phosphatidylinositol 5-phosphate 4-kinase type-2 alpha (Homo sapiens), P48426; max response, %; hit rate 1.2% among 330,000; active = max response of -50% or lower; inconclusive = between -30% and -50%; inactive = -30% or higher; also: value at the top dose of about 77 µM
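Compounds were pin-transferred onto PI5P4Kalpha and substrate in HEPES pH 7.4 buffer with EGTA, CHAPS and 5% DMSO. ATP (5 microM final) started the reaction, which ran 60 minutes at room temperature before ADP-Glo detection.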
PLK1 PBD inh: qHTS for Inhibitors of PLK1-PDB (polo-like kinase 1 - polo-box domain): Primary Screen; Serine/threonine-protein kinase PLK1 (Homo sapiens), P53350; Plk1 PBD binding of FITC phosphopeptide, fluorescence polarization; Potency, µM, usual class: inhibitors; hit rate 2.8% among 360,000; also: series mostly up to about 57 µM; nearly all actives have a fitted effect of over 65% in size
Large screens that a line does not name were inactive. This is a sample that favours compounds with a hit; in the whole collection about 12% have one here. Unless noted, calls follow the shape of the dose curve; as a rule, active = well fitted curve in the direction sought with a large enough effect; inconclusive = small, poorly fitted or top-dose-only effect, or another doubt; inactive = no such curve, though single readings can be large; an effect the other way counts as inactive or inconclusive.

Nc1nonc1C(=O)N/N=C/c1ccc(-c2cccc(C(=O)O)c2)o1	BAZ2B inh inconclusive, G9a inh 32µM (no result: HP1b binding inh, JMJD2A Tudor inh, PI5P4K alpha inh, PLK1 PBD inh)
O=C1c2ccccc2C(=O)C1c1nccc2ccccc12	none
CCN(CC)c1ccc(NC(=O)c2cc3c(OC)cccc3[nH]2)cc1	BAZ2B inh 20µM, HP1b binding inh 45µM, JMJD2A Tudor inh 16µM, G9a inh 8.9µM
O=C(Nc1ccc2c(c1)OCCO2)c1cnc2n(c1=O)CCS2	G9a inh 50µM
C=CCOc1cccc(CNCCCN2CCOCC2)c1	none
CCCCOc1ccc(C(=O)NN2CCOCC2)cc1	none (no result: BAZ2B inh, G9a inh)
C=CCn1c(O)c(N=NC(=O)CNC(=O)/C=C/c2ccco2)c2ccccc21	BAZ2B inh inconclusive, JMJD2A Tudor inh inconclusive, G9a inh 50.1µM, PLK1 PBD inh inconclusive (no result: PI5P4K alpha inh)
CC(CCc1ccco1)NC(=O)Nc1cccc(F)c1 (configuration not stated)	G9a inh 50.1µM (no result: PI5P4K alpha inh)
COc1ccc(C(=O)NCC(=O)OCC(=O)c2cccc3ccccc23)cc1	none (no result: BAZ2B inh, G9a inh, PI5P4K alpha inh, PLK1 PBD inh)
COc1ccccc1NS(=O)(=O)c1cc(NC(=O)Nc2ccc(Cl)cc2Cl)ccc1N1CCCCC1	HP1b binding inh inconclusive, G9a inh 3.5µM, PLK1 PBD inh inconclusive
COC(=O)CSc1nnc(CNC(=O)c2cc(OC)c(OC)c(OC)c2)n1C	none (no result: PI5P4K alpha inh)
O=C(CSc1nnc(NC2CCCCC2)s1)NN1C(=O)NC2(CCCCC2)C1=O	JMJD2A Tudor inh inconclusive, G9a inh 44.7µM
COc1ccc(C(=O)C2C(=O)C(=O)N(Cc3ccco3)C2c2cccs2)cc1 (configuration not stated)	none (no result: BAZ2B inh, G9a inh, PI5P4K alpha inh, PLK1 PBD inh)
Cc1ccccc1-c1cc(=O)c2c(O)cccc2o1	none
CCOC(=O)c1c(NC(=O)CSc2nnc(CNC(=O)c3ccco3)n2C)sc2c1CCC2	BAZ2B inh inconclusive, G9a inh 50µM (no result: PI5P4K alpha inh)
CSc1nc(-c2ccco2)nn1C(=O)c1ccc(C)cc1	G9a inh 45µM, PLK1 PBD inh inconclusive
O=C(CSc1nc2ccccc2c(=O)n1Cc1ccco1)NCc1ccco1	BAZ2B inh inconclusive, JMJD2A Tudor inh 56.2µM, G9a inh inconclusive (no result: PI5P4K alpha inh)
CC(C)(C)OC(=O)[C@H](Cc1ccccc1)NC(=O)c1nc[nH]c1C(=O)N1CCN(c2ccccc2)CC1	HP1b binding inh inconclusive, JMJD2A Tudor inh inconclusive, PLK1 PBD inh 21µM (no result: G9a inh)
C[C@H](CCC(=O)O)[C@H]1CC[C@H]2[C@H]3C(C[C@H](O)[C@]12C)[C@@]1(C)CC[C@@H](O)C[C@H]1C[C@H]3O (some centres not stated)	none (no result: BAZ2B inh, HP1b binding inh, JMJD2A Tudor inh, PI5P4K alpha inh, PLK1 PBD inh)
c1ccc(N2CCN(Cc3cccn3-c3nnc(N4CCN(C5CCCCC5)CC4)s3)CC2)cc1	none (no result: PI5P4K alpha inh, PLK1 PBD inh)
CC(O)CCC(=O)NCCNC(=O)CCC(C)O (configuration not stated)	JMJD2A Tudor inh 28.2µM, PLK1 PBD inh 10.6µM
CCOC(=O)c1c(-c2ccc(OC)cc2)csc1NC(=O)CNCc1ccco1	JMJD2A Tudor inh inconclusive
O=C(O)CN1C(=O)C2C3CC(C2C1=O)C1C(c2ccccc2)c2sc(=O)[nH]c2SC31 (configuration not stated)	PLK1 PBD inh inconclusive
Cc1ccc(C(NC(=O)N2CCOCC2)C(Cl)Cl)cc1F (configuration not stated)	G9a inh 44.7µM, PLK1 PBD inh 26.7µM
CC(=O)NC(=S)Nc1ccc(NC(=S)NC(=O)/C=C/c2ccco2)cc1	BAZ2B inh inconclusive, JMJD2A Tudor inh inconclusive, G9a inh 40µM
C=CCNc1ncnc2c1cnn2-c1ccc(Cl)cc1	JMJD2A Tudor inh inconclusive, PLK1 PBD inh 21µM
Cc1ccc(S(=O)(=O)N(C)c2ccc(N)cc2)cc1	none
O=C(COc1ccc(Br)cc1Cl)Nc1ncn[nH]1	none (no result: PI5P4K alpha inh, PLK1 PBD inh)
C#CCSc1nnc(CNS(=O)(=O)c2ccc(Br)cc2)n1C	none
